Only some compounds are listed: those with a hit (about 10% of all), similar ones and a draw of the others.
ALDH1A1 inh – blocks purified human ALDH1A1 activity; hit rate 7.3% among 220,000; Potency, µM (doses to about 75.3 µM), actives largely listed as inhibitors; Purified ALDH1A1, NADH fluorescence, propionaldehyde substrate; active = well fitted inhibition curve with a large enough effect, not every such curve was filed as active; inconclusive = small, poorly fitted or top-dose-only effect, or another doubt; inactive = no such curve, though single readings can be large or run the other way
GLA inh pH 4.5 – alpha-galactosidase A (human) inhibition, pH 4.5 | P06280 | purified enzyme, 4-MU-alpha-Gal fluorescence, pH 4.5 | activity change, negative = inhibition, % at 105 µM | 230,000 tested, under 10 active
GLA spleen mod – alpha-galactosidase A (human) modulation; Potency, µM (series often up to 80 µM), most hits filed as inhibitors; human spleen homogenate, 4MU-alpha-Gal fluorescence, 40 min; AID 2107; hit rate 0.008% among 240,000; P06280
Target sequence (P06280 32-429 limits assumed): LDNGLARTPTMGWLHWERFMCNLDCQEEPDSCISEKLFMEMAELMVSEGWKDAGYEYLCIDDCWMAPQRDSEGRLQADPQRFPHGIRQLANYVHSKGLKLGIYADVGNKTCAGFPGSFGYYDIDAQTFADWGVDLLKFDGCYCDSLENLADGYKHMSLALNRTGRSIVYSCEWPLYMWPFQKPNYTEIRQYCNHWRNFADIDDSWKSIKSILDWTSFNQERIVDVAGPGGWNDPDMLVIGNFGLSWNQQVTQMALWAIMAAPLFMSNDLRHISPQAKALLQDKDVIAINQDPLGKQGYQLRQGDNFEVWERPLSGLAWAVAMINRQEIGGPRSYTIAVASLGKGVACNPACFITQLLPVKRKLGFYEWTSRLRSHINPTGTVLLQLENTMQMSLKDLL
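Human spleen homogenate (1 ug) was the enzyme source, with 4-methylumbelliferyl-alpha-D-galactopyranoside (1 mM final) in pH 5.0 citrate buffer with 0.01% Tween-20. Compounds were titrated; after 40 min at 37C, NaOH/glycine stop, 4-MU fluorescence read; AC50 from Hill fits.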
ALOX12 inhib – 12-hLO (ALOX12) enzyme inhibition. P18054. purified 12-hLO, xylenol orange hydroperoxide absorbance. Potency, µM (doses to about 57.1 µM), most hits filed as inhibitors. hit rate 0.12% among 150,000. AID 1452; note: nearly all actives have a fitted effect of over 55% in size
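150 nM 12hLO, 25 mM Hepes pH 7.0 + 0.01% Triton X-100; cpd preinc 15 min RT; 40 uM arachidonic acid, 30 min RT; Fe-XO 30 min; A573/A405 ratio as read-out.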
HPGD inh – HPGD (human) dehydrogenase inhibition; purified HPGD, NADH fluorescence kinetic, PGE2 substrate; Potency, µM, actives largely listed as inhibitors; hit rate 4.3% among 150,000; AID 894; active = well fitted inhibition curve with a large enough effect, not every such curve was filed as active; inconclusive = small, poorly fitted or top-dose-only effect, or another doubt; inactive = no such curve, though single readings can be large or run the other way
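20 nM HPGD preincubated 15 min at room temperature with compound in 50 mM Tris-HCl pH 8, 0.01% Tween 20. Started with 1 mM NAD+ and 30 uM prostaglandin E2; NADH fluorescence (360/450 nm) read 5 times over 30-s intervals, last minus first.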
PNC assembly inh – blocks assembly of the perinucleolar compartment | hit rate 3.1% among 140,000 | PC3M PTB-GFP, PNC prevalence imaging, 16 h; active compounds read low | activity change (PNC), negative = inhibition, % at 10 µM | AID 2417;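 active = readout at or below -70, meaning at least 70% loss of cells showing the perinucleolar compartment, a nuclear body marking cancer cells; inconclusive = readout between -30 and a set limit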
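Read-out is percentage of cells bearing a perinucleolar compartment, from automated 20x imaging of fixed, Hoechst-stained PC3M PTB-GFP cells. Cells were seeded 4 h, then exposed 16 h to compound (23 nl of library stock) in duplicate plates.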
Large screens that a line does not name were inactive. Unless noted, calls come from the whole dose curve; as a rule, active = well fitted curve in the direction sought with a large enough effect; inconclusive = small, poorly fitted or top-dose-only effect, or another doubt; inactive = no such curve, though single readings can be large; an effect the other way counts as inactive or inconclusive.

C1=CC2c3ccccc3NC(c3ccncc3)C2C1 (stereo not drawn)	ALDH1A1 inh 10µM, HPGD inh 22µM
O=C(CCSc1ccc(Cl)cc1)N1CCCCCC1	HPGD inh 10µM
C=C/C1=C/Cc2ccccc2[C@H](C[N+](=O)[O-])C(C(C)=O)(C(=O)OC)C1 (stereo partly drawn)	none (no result: PNC assembly inh)
Cc1cc(C(=O)NC(=S)Nc2ccccc2N2CCCC2)ccc1[N+](=O)[O-]	ALDH1A1 inh inconclusive
CC(C)C(NC(=O)COc1ccc2ccccc2c1)C(=O)N/N=C/C=C/c1ccccc1 (stereo not drawn)	none
CN(C)CCNC(=O)c1ccc(-n2c(=O)c(=O)[nH]c3ccccc32)cc1	none (no result: GLA inh pH 4.5, GLA spleen mod, PNC assembly inh)
C#CCNc1c2c(nc3ncnn13)CC(C)CC2 (stereo not drawn)	none (no result: ALDH1A1 inh, ALOX12 inhib, HPGD inh, PNC assembly inh)
C[C@@]12CCC(=O)C[C@@H]1CC(=O)[C@H]1[C@H]3CCC[C@]3(C)C(=O)C[C@@H]12 (tested in a mixture with another compound)	none (no result: PNC assembly inh)
O=C(O)C1CCCN1C(=O)c1cncc(Br)c1 (stereo not drawn)	ALDH1A1 inh 20µM
Cc1ccc(OCCn2c(=S)[nH]c3c(N)ncnc32)cc1	ALDH1A1 inh 7.9µM (no result: ALOX12 inhib, HPGD inh, PNC assembly inh)
CCCCCn1c(CN(C)Cc2ccccc2)nc2c1c(=O)n(C)c(=O)n2C	ALDH1A1 inh 10µM, GLA spleen mod inconclusive, PNC assembly inh inconclusive
CCc1cc2c3c(c1)C(C)CC(C)(C)N3C(=O)/C2=C1\SC(=O)NC1=O (stereo not drawn)	none (no result: ALDH1A1 inh, ALOX12 inhib, HPGD inh, PNC assembly inh)
COc1cc(Cl)c(C)cc1NC(=O)COC(=O)c1cc[n+]([O-])cc1	ALDH1A1 inh 15.8µM (no result: ALOX12 inhib, HPGD inh, PNC assembly inh)
COC(=O)c1cccc(NC(=O)c2cc(OC)c(OC)c(OC)c2Br)c1	ALDH1A1 inh 40µM, HPGD inh inconclusive
COc1ccccc1/C=C\C=N\n1c(-c2ccc(Cl)cc2)n[nH]c1=S	ALDH1A1 inh 35µM, HPGD inh 13µM
COc1ccccc1NC(=O)c1ccc(NC(=O)COC(=O)CCC2CCCC2)cc1	none
N#Cc1ccccc1S(=O)(=O)N1CCN(CC(O)c2ccccc2)CC1 (stereo not drawn)	none (no result: ALOX12 inhib, HPGD inh, PNC assembly inh)
CCCNC(=O)COC(=O)c1ccc(Cl)c(S(=O)(=O)N2CCCC2)c1	ALDH1A1 inh 7.9µM
CCNc1c([N+](=O)[O-])c(=O)oc2ccccc12	ALDH1A1 inh 17.8µM (no result: ALOX12 inhib, HPGD inh, PNC assembly inh)
COc1ccccc1-n1c(CNC(=O)COc2ccccc2)n[nH]c1=S	ALDH1A1 inh 2.2µM, HPGD inh inconclusive
CCOCC(=O)Nc1cccc(Br)c1	ALDH1A1 inh 20µM, HPGD inh 25.1µM
O=C(O)CCC(=O)Nc1ccc(S(=O)(=O)N2CCCC2)cc1	PNC assembly inh inconclusive
O=C(O)c1ccc(-c2ccc3cc(C45CC6CC(CC(C6)C4)C5)c(O)cc3c2)cc1	none (no result: ALDH1A1 inh, GLA inh pH 4.5, ALOX12 inhib, HPGD inh, PNC assembly inh)
CC1CCCCN1C(=O)CSc1ccc(-c2ccc(F)cc2)nn1 (stereo not drawn)	ALDH1A1 inh inconclusive, HPGD inh 22µM, PNC assembly inh inconclusive
COCCn1nnnc1CN1CCC(Cc2ccccc2)CC1	PNC assembly inh -100.0
O=C1CC(C(=O)Nc2ccccc2)C2(CCCCC2)O1 (stereo not drawn)	none
Cn1c(=O)c2c(nc(SCCN3CCOCC3)n2Cc2cccc3ccccc23)n(C)c1=O	ALDH1A1 inh 22µM
CC(C)[C@H](NC(=O)Nc1cccc(Br)c1)C(=O)O	PNC assembly inh -91.3
Cn1c(=O)[nH]c(=O)c2c1nc(SCC(=O)O)n2CCc1ccccc1	ALDH1A1 inh 6.3µM, ALOX12 inhib inconclusive, HPGD inh 13µM, PNC assembly inh inconclusive
CN(C)C(=O)c1ccc(-c2ccc3ncnc(N4CCOCC4)c3c2)cc1	none (no result: GLA inh pH 4.5, ALOX12 inhib, HPGD inh, PNC assembly inh)
Cc1ccc(-c2c3c([nH]c(=S)c2C#N)CCCC3)o1	ALDH1A1 inh 7.9µM, HPGD inh 8.9µM
CC1(C)Oc2ccc(NC(=O)C3COc4ccccc4O3)cc2O1 (stereo not drawn)	ALDH1A1 inh 0.0355µM, HPGD inh 20µM
CCOC(=O)CSC1=C(C#N)C(c2ccccc2)C(C(C)=O)=C(C)N1 (stereo not drawn)	ALDH1A1 inh 32µM
O=C(Nc1cc(S(=O)(=O)N2CCOCC2)ccc1Cl)C(=O)c1c(-c2ccccc2)cc2ccccn12	ALDH1A1 inh inconclusive

Screening results as filed in PubChem BioAssay.
